This is an account of results in the supplement of paper PMC3414501.

Structures can show the parent of a compound that is named as a salt.
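Note: active if sensitivity score above 5.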

In the assay the test system is S. cerevisiae NKY1551 his4x/his4B, sporulating. Kind of assay: HIS4 meiotic recombination assay sensitivity score (z-score vs DMSO controls); higher = stronger inhibition of sporulation/recombination, active = hit call of the paper. How it is done:
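NIH Clinical Collection compounds were added 1:100 from stock (about 100 µM final) to S. cerevisiae. Growth: average doubling time (AvgG) over 24 h of BY4741 (wild-type) or AD1-9 (drug-efflux-pump deficient) in rich media. HIS4: the his4x/his4B heteroallelic recombination reporter strain (SK1) was sporulated 5 h with compound at 30°C, then colony density was read on -his plates after 48 h. Sensitivity score = (compound − mean of 8 DMSO controls)/SD of DMSO controls. Hit cutoffs are >2 for growth and >5 for sporulation.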
Consider `CC(=O)N1CCN(c2ccc(OCC3COC(Cn4ccnc4)(c4ccc(Cl)cc4Cl)O3)cc2)CC1` (stereo not given) [Ketoconazole] (stock concentration (mM, diluted 1:100): 10), for which the “HIS4 meiotic recombination assay sensitivity score” value was -1.74 (inactive).
As for `OCc1cccnc1` [3-Pyridinemethanol] (stock concentration (mM, diluted 1:100): 10), the figure is 0.73 (inactive); as for `CC(C(=O)O)c1ccc(CC2CCCC2=O)cc1` (stereo not given) [Loxoprofen sodium] (stock concentration (mM, diluted 1:100): 9.1), -0.15 (inactive); as for `Clc1ccc2c(c1)CCc1cccnc1C2=C1CCNCC1` [Desloratadine] (stock concentration (mM, diluted 1:100): 10), 1.24 (inactive).
With `CCC1=C(C)CN(C(=O)NCCc2ccc(S(=O)(=O)NC(=O)N[C@H]3CC[C@H](C)CC3)cc2)C1=O` [Glimepiride] (stock concentration (mM, diluted 1:100): 7.7), the “HIS4 meiotic recombination assay sensitivity score” value was 1.27 (inactive).
As for `CC(C)NCC(O)COc1ccc(CCOCC2CC2)cc1` (stereo not given) [Betaxolol hydrochloride] (stock concentration (mM, diluted 1:100): 10), the “HIS4 meiotic recombination assay sensitivity score” value is -0.58 (inactive).
For `COC(=O)CCc1ccc(OCC(O)CNC(C)C)cc1` (stereo not given) [Esmolol hydrochloride] (stock concentration (mM, diluted 1:100): 9), the “HIS4 meiotic recombination assay sensitivity score” value is 0.23 (inactive).
As for `CCCN[C@H]1CCc2nc(N)sc2C1` [Pramipexole] (stock concentration (mM, diluted 1:100): 10), the “HIS4 meiotic recombination assay sensitivity score” value was -2.92 (inactive).
Consider `COc1cc2nc(N(C)CCCNC(=O)C3CCCO3)nc(N)c2cc1OC` (stereo not given) [Alfuzosin] (stock concentration (mM, diluted 1:100): 10), for which the “HIS4 meiotic recombination assay sensitivity score” value was -0.29 (inactive).
Turning to `C=CC[C@@H]1/C=C(\C)C[C@H](C)C[C@H](OC)[C@H]2O[C@@](O)(C(=O)C(=O)N3CCCC[C@H]3C(=O)O[C@H](/C(C)=C/[C@@H]3CC[C@@H](O)[C@H](OC)C3)[C@H](C)[C@@H](O)CC1=O)[C@H](C)C[C@@H]2OC` [Tacrolimus] (stock concentration (mM, diluted 1:100): 10), the “HIS4 meiotic recombination assay sensitivity score” value is -0.77 (inactive).
For the molecule `Cc1ccnc2c1NC(=O)c1cccnc1N2C1CC1` [Viramune] (stock concentration (mM, diluted 1:100): 10), the “HIS4 meiotic recombination assay sensitivity score” value is 0.21 (inactive).
As for `O=c1ncc(F)c[nH]1` [5-Fluoro-2-Pyrimidone] (stock concentration (mM, diluted 1:100): 10), the figure is -0.02 (inactive).
With `CCOC(=O)O[C@]1(C(=O)OCCl)CC[C@H]2[C@@H]3CCC4=CC(=O)C=C[C@]4(C)[C@H]3[C@@H](O)C[C@@]21C` [Loteprednol etabonate] (stock concentration (mM, diluted 1:100): 10), the “HIS4 meiotic recombination assay sensitivity score” value is -0.2 (inactive).
In the case of `CNCCCC12CCC(c3ccccc31)c1ccccc12` [Maprotilline hydrochloride] (stock concentration (mM, diluted 1:100): 10), the “HIS4 meiotic recombination assay sensitivity score” value was 9.12 (active).
As for `CC(=O)CCCCn1c(=O)c2c(ncn2C)n(C)c1=O` [Pentoxifylline] (stock concentration (mM, diluted 1:100): 10), the figure is -0.42 (inactive).
In the case of `COc1cc(CNC(=O)CCCC/C=C/C(C)C)ccc1O` [Capsaicin] (stock concentration (mM, diluted 1:100): 10), the “HIS4 meiotic recombination assay sensitivity score” value is 2.12 (inactive).
Take `O=C1CC2(CCCC2)CC(=O)N1CCNCC1COc2ccccc2O1` (stereo not given) (stock concentration (mM, diluted 1:100): 10): the “HIS4 meiotic recombination assay sensitivity score” value was -0.57 (inactive).
Consider `CNC(=N)NCCC[C@H](N)C(=O)O` [omega-N-Methylarginine] (stock concentration (mM, diluted 1:100): 9.3), for which the “HIS4 meiotic recombination assay sensitivity score” value is -0.29 (inactive).
Take `CCCCCNC(=N)N/N=C/c1c[nH]c2ccc(OC)cc12` [Tegaserod maleate] (stock concentration (mM, diluted 1:100): 7.2): the “HIS4 meiotic recombination assay sensitivity score” value was -0.84 (inactive).
`CCCCC[C@H](O)/C=C/[C@H]1[C@H](O)CC(=O)[C@@H]1CCCCCCC(=O)O` [Prostaglandin E1] (stock concentration (mM, diluted 1:100): 10): the “HIS4 meiotic recombination assay sensitivity score” value is 1.5 (inactive).
As for `CN(C)CCCC1(c2ccc(F)cc2)OCc2cc(C#N)ccc21` (stereo not given) [Citalopram hydrobromide] (stock concentration (mM, diluted 1:100): 7.9), the figure is 7.31 (active); as for `CCCc1nc(C)c2c(=O)nc(-c3cc(S(=O)(=O)N4CCN(CC)CC4)ccc3OCC)[nH]n12` [Vardenafil citrate] (stock concentration (mM, diluted 1:100): 7.2), -0.18 (inactive).
For the molecule `CCOc1cc(N)c(Cl)cc1C(=O)NCC1CN(Cc2ccc(F)cc2)CCO1` (stereo not given) [Mosapride citrate] (stock concentration (mM, diluted 1:100): 6.9), the “HIS4 meiotic recombination assay sensitivity score” value is -0.43 (inactive).
Turning to `CN1CCC(=C2c3ccccc3CC(=O)c3sccc32)CC1` [Ketotifen fumarate] (stock concentration (mM, diluted 1:100): 8.9), the “HIS4 meiotic recombination assay sensitivity score” value is 2.1 (inactive).
As to `C[C@@H](O)[C@H]1C(=O)N2C(C(=O)O)=C(S[C@@H]3CN[C@H](C(=O)N(C)C)C3)[C@H](C)[C@H]12` [Meropenem] (stock concentration (mM, diluted 1:100): 11.4), the “HIS4 meiotic recombination assay sensitivity score” value was -1.58 (inactive).
As for `Cc1ccsc1C(=CCCN1CCC[C@@H](C(=O)O)C1)c1sccc1C` [Tiagabine hydrochloride] (stock concentration (mM, diluted 1:100): 9.1), the figure is 5.07 (active); as for `CN(C)CCc1c[nH]c2ccc(C[C@H]3COC(=O)N3)cc12` [Zolmitriptan] (stock concentration (mM, diluted 1:100): 10), 0.22 (inactive).
As to `COC(=O)C1=C(C)NC(C)=C(C(=O)OC(C)C)C1c1cccc2nonc12` (stereo not given) [Isradipine] (stock concentration (mM, diluted 1:100): 9.9), the “HIS4 meiotic recombination assay sensitivity score” value is 5.46 (active).
As for `CS(=O)(=O)c1ccc(-c2cc(Br)sc2-c2ccc(F)cc2)cc1` (stock concentration (mM, diluted 1:100): 10), the figure is 1.98 (inactive); as for `Nc1ncnc2c1ncn2[C@@H]1O[C@H](CO)C[C@@H]1O` [3-Deoxydenosine] (stock concentration (mM, diluted 1:100): 10), 7.05 (active).
As for `O=c1c(-c2ccccc2)c1-c1ccccc1` [Diphenylcyclopropenone] (stock concentration (mM, diluted 1:100): 10), the figure is -0.87 (inactive); as for `CCN1CCC[C@H]1CNC(=O)c1c(O)c(Cl)cc(Cl)c1OC` [Raclopride] (stock concentration (mM, diluted 1:100): 10), -0.66 (inactive).
In the case of `CCN(CC)CC1CCCCN1CC(=O)N1c2ccccc2C(=O)Nc2cccnc21` (stereo not given) [Otenzepad] (stock concentration (mM, diluted 1:100): 10), the “HIS4 meiotic recombination assay sensitivity score” value was -0.63 (inactive).
For the molecule `Nc1ccn([C@@H]2O[C@H](CO)[C@@H](O)[C@@H]2O)c(=O)n1` [Cytarabine] (stock concentration (mM, diluted 1:100): 10), the “HIS4 meiotic recombination assay sensitivity score” value is -0.49 (inactive).
`C#C[C@]1(O)CC[C@H]2[C@@H]3CCC4=CC(=O)CC[C@@H]4[C@H]3CC[C@@]21CC` [Levonorgestrel] (stock concentration (mM, diluted 1:100): 10): the “HIS4 meiotic recombination assay sensitivity score” value was -2.79 (inactive).
As for `OC[C@H]1O[C@@H](Oc2cc(O)cc(/C=C/c3ccc(O)cc3)c2)[C@H](O)[C@@H](O)[C@@H]1O` [Piceid] (stock concentration (mM, diluted 1:100): 10), the “HIS4 meiotic recombination assay sensitivity score” value was -1.14 (inactive).
Consider `CC(=O)NCCCCCCNC(C)=O` [Hexamethylene bisacetamide] (stock concentration (mM, diluted 1:100): 10), for which the “HIS4 meiotic recombination assay sensitivity score” value was -0.63 (inactive).
Consider `CNS(=O)(=O)Cc1ccc2[nH]cc(CCN(C)C)c2c1` [Sumatriptan succinate] (stock concentration (mM, diluted 1:100): 7.2), for which the “HIS4 meiotic recombination assay sensitivity score” value is -0.69 (inactive).
For the molecule `N[C@@H](C(=O)N[C@@H]1C(=O)N2C(C(=O)O)=C(CSc3cn[nH]n3)CS[C@H]12)c1ccc(O)cc1` [Seapuron] (stock concentration (mM, diluted 1:100): 8.6), the “HIS4 meiotic recombination assay sensitivity score” value is 0.57 (inactive).
On to `Nc1ccn([C@H]2CC[C@@H](CO)O2)c(=O)n1` [Zalcitabine] (stock concentration (mM, diluted 1:100): 10), for which the “HIS4 meiotic recombination assay sensitivity score” value was -0.41 (inactive).
